From PubChem BioAssay (Tox21)
The source made the active and inactive calls. Where a call stands in place of a potency, no number is given. Calls follow the shape of the dose curve; as a rule, active = well fitted curve in the direction sought with a large enough effect in the repeat runs; inconclusive = weak or mixed curves; inactive = flat fitted curve, though single readings scatter.

Experiment: qHTS assay to test for compound auto fluorescence at 590 nm (red) in HEK293 cell free culture (AID 720683)
Settings: cell-free medium autofluorescence, Ex540/Em590 red; series mostly up to 91.3 µM
In short: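 Red-channel autofluorescence of compounds in culture medium (DMEM, 10% FBS), no cells, measured at 540/590 nm. Rose Bengal sodium is the reference fluorophore for equivalence.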

Row | Compound | outcome | fluorescence, % of fluorescent control
1 | N[C@@H](Cc1cc(I)c(O)c(I)c1)C(=O)O | inactive | –
2 | CCCCCCCC/C=C\CCCCCCCC(=O)OCCO | inactive | –
3 | COc1ccc(CCN(C)CCCN2CCc3cc(OC)c(OC)cc3CC2=O)cc1OC | inactive | –
4 | CC(C)(C)C1(CCc2ccc(Cl)cc2)CO1 (configuration not stated) | inactive | –
5 | O=C(O)c1ccc(O)cc1O | inactive | –
6 | COC1CCC=CO1 (configuration not stated) | inactive | –
7 | CCN(CC)CCOC(=O)C(c1ccccc1)c1ccccc1 | inactive | –
8 | Cc1cccc2sc(N)nc12 | inactive | –
9 | CC(=O)OCC(=O)[C@@]1(OC(C)=O)[C@@H](C)C[C@H]2[C@@H]3C[C@H](F)C4=CC(=O)C=C[C@]4(C)[C@@]3(F)[C@@H](O)C[C@@]21C | inactive | –
10 | CC[C@@H](CO)NCCN[C@@H](CC)CO | – | 0.0179% [at 18.6 µM] (inactive)
11 | COc1ccc(N)c([N+](=O)[O-])c1 | inactive | –
12 | Cc1ccc2c(c1[N+](=O)[O-])C(=O)c1ccccc1C2=O | inactive | –
13 | Cc1cn([C@H]2C[C@H](F)[C@@H](CO)O2)c(=O)[nH]c1=O | inactive | –
14 | CCCCCc1ccco1 | inactive | –
15 | CCCCC(CC)COS(=O)(=O)O (configuration not stated) | inactive | –
16 | c1ccc(CCCc2ccncc2)cc1 | inactive | –
17 | SCCc1cnccn1 | inactive | –
18 | O=C1NC(=O)c2cccc3cccc1c23 | inactive | –
19 | CC1CCCC(=O)C1=O (configuration not stated) | inactive | –
20 | CCC1CCC(CCC(=O)O)C1 (configuration not stated) | inactive | –
21 | BrC(Br)C(Br)Br | inactive | –
22 | O=c1[nH]c2cc(C(F)(F)F)c(N3CCOCC3)cc2n(CP(=O)(O)O)c1=O | inactive | –
23 | Cc1c(C2(c3cc(Br)c(O)c(Br)c3C)OS(=O)(=O)c3ccccc32)cc(Br)c(O)c1Br | inactive | –
24 | O=C(O)CN1C(=O)c2cccc3cccc(c23)C1=O | inactive | –
25 | CCCCCC | inactive | –
26 | O=C(O)c1cccc(C[C@@H]2COc3ccc(OCc4nc5cc(F)ccc5s4)cc3[C@@H]2O)c1 | inactive | –
27 | O=C(O)CCC(=O)OC[C@@H](NC(=O)C(Cl)Cl)[C@H](O)c1ccc([N+](=O)[O-])cc1 | inactive | –
28 | CC(O)Cn1cnc2c1c(=O)n(C)c(=O)n2C (configuration not stated) | – | 0.243% [at 18.6 µM] (inactive)
29 | CCCOC(=O)c1c(Cl)c(Cl)c(Cl)c(Cl)c1C(=O)OCCC | inactive | –

Experiment: qHTS assay to test for compound auto fluorescence at 590 nm (red) in HepG2 cell free culture (AID 720684)
Settings: cell-free medium autofluorescence, red 540/590 nm; series mostly up to 91.3 µM
In short: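 Steps: dispense MEM/10% FBS medium, no cells; pin compound or DMSO vehicle; read red channel, Ex/Em 540/590 nm. Output given as Rose Bengal sodium equivalents.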

Row | Compound | outcome | fluorescence, % of Rose Bengal
30 | N[C@@H](Cc1cc(I)c(O)c(I)c1)C(=O)O | inactive | –
31 | CCCCCCCC/C=C\CCCCCCCC(=O)OCCO | inactive | –
32 | COc1ccc(CCN(C)CCCN2CCc3cc(OC)c(OC)cc3CC2=O)cc1OC | inactive | –
33 | CC(C)(C)C1(CCc2ccc(Cl)cc2)CO1 (configuration not stated) | inactive | –
34 | CC(=O)C(C)=O | inactive | –
35 | O=C(O)c1ccc(O)cc1O | inactive | –
36 | COC1CCC=CO1 (configuration not stated) | inactive | –
37 | CCN(CC)CCOC(=O)C(c1ccccc1)c1ccccc1 | inactive | –
38 | Cc1cccc2sc(N)nc12 | inactive | –
39 | CC(=O)OCC(=O)[C@@]1(OC(C)=O)[C@@H](C)C[C@H]2[C@@H]3C[C@H](F)C4=CC(=O)C=C[C@]4(C)[C@@]3(F)[C@@H](O)C[C@@]21C | inactive | –
40 | COc1ccc(C(=O)NCc2ccc(OCCN(C)C)cc2)cc1OC | inactive | –
41 | CC[C@@H](CO)NCCN[C@@H](CC)CO | – | 0.0051% [at 18.6 µM] (inactive)
42 | COc1ccc(N)c([N+](=O)[O-])c1 | inactive | –
43 | Cc1ccc2c(c1[N+](=O)[O-])C(=O)c1ccccc1C2=O | inactive | –
44 | CC(=O)N[C@@H](Cc1ccc(O)cc1)C(=O)O | inactive | –
45 | Cc1cn([C@H]2C[C@H](F)[C@@H](CO)O2)c(=O)[nH]c1=O | inactive | –
46 | C1=CCC2CC=CC2C1 (configuration not stated) | inactive | –
47 | c1ccc(CNc2ncnc3c2ncn3C2CCCCO2)cc1 (configuration not stated) | inactive | –
48 | CCCCCc1ccco1 | inactive | –

Row | Compound | outcome | fluorescence, % of Rose Bengal
49 | CCCCC(CC)COS(=O)(=O)O (configuration not stated) | inactive | –
50 | CC1CCCO1 (configuration not stated) | inactive | –
51 | c1ccc(CCCc2ccncc2)cc1 | inactive | –
52 | CC(C)(C(=O)c1cccnc1)c1cccnc1 | – | 0.0034% [at 18.6 µM] (inactive)
53 | SCCc1cnccn1 | inactive | –
54 | O=C1NC(=O)c2cccc3cccc1c23 | inactive | –
55 | CC1CCCC(=O)C1=O (configuration not stated) | inactive | –
56 | CCC1CCC(CCC(=O)O)C1 (configuration not stated) | inactive | –
57 | BrC(Br)C(Br)Br | inactive | –
58 | O=c1[nH]c2cc(C(F)(F)F)c(N3CCOCC3)cc2n(CP(=O)(O)O)c1=O | inactive | –
59 | Cc1c(C2(c3cc(Br)c(O)c(Br)c3C)OS(=O)(=O)c3ccccc32)cc(Br)c(O)c1Br | inactive | –
60 | O=C(O)CN1C(=O)c2cccc3cccc(c23)C1=O | inactive | –
61 | CCCCCC | inactive | –
62 | O=C(O)c1cccc(C[C@@H]2COc3ccc(OCc4nc5cc(F)ccc5s4)cc3[C@@H]2O)c1 | inactive | –
63 | COC(OC)OC | inactive | –
64 | O=C(O)CCC(=O)OC[C@@H](NC(=O)C(Cl)Cl)[C@H](O)c1ccc([N+](=O)[O-])cc1 | inactive | –
65 | CC(O)Cn1cnc2c1c(=O)n(C)c(=O)n2C (configuration not stated) | – | -0.131% [at 18.6 µM] (inactive)
66 | CCCOC(=O)c1c(Cl)c(Cl)c(Cl)c(Cl)c1C(=O)OCCC | inactive | –

Experiment: qHTS assay to test for compound auto fluorescence at 460 nm (blue) in HepG2 cell free culture (AID 720685)
Settings: Cell-free culture medium, blue autofluorescence 405/460 nm; series mostly up to 91.3 µM
In short: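 Compound (23 nL) or DMSO pinned into cell-free MEM with 10% FBS; blue fluorescence read at 405/460 nm excitation/emission, expressed as auto-fluorescence equivalency to triamterene.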

Row | Compound | Potency | fluorescence, % of fluorescent control
67 | N[C@@H](Cc1cc(I)c(O)c(I)c1)C(=O)O | inactive | –
68 | CCCCCCCC/C=C\CCCCCCCC(=O)OCCO | inactive | –
69 | COc1ccc(CCN(C)CCCN2CCc3cc(OC)c(OC)cc3CC2=O)cc1OC | inactive | –
70 | COC1CCC=CO1 (configuration not stated) | inactive | –
71 | CCN(CC)CCOC(=O)C(c1ccccc1)c1ccccc1 | inactive | –
72 | Cc1cccc2sc(N)nc12 | inactive | –
73 | CC(=O)OCC(=O)[C@@]1(OC(C)=O)[C@@H](C)C[C@H]2[C@@H]3C[C@H](F)C4=CC(=O)C=C[C@]4(C)[C@@]3(F)[C@@H](O)C[C@@]21C | inactive | –
74 | COc1ccc(C(=O)NCc2ccc(OCCN(C)C)cc2)cc1OC | inactive | –
75 | CC[C@@H](CO)NCCN[C@@H](CC)CO | – | 0.0488% [at 18.6 µM] (inactive)
76 | COc1ccc(N)c([N+](=O)[O-])c1 | inactive | –
77 | Cc1ccc2c(c1[N+](=O)[O-])C(=O)c1ccccc1C2=O | inactive | –
78 | CC(=O)N[C@@H](Cc1ccc(O)cc1)C(=O)O | inactive | –
79 | Cc1cn([C@H]2C[C@H](F)[C@@H](CO)O2)c(=O)[nH]c1=O | inactive | –
80 | C1=CCC2CC=CC2C1 (configuration not stated) | inactive | –
81 | CCCCCc1ccco1 | inactive | –
82 | CCCCC(CC)COS(=O)(=O)O (configuration not stated) | inactive | –

Row | Compound | Potency | fluorescence, % of fluorescent control
83 | c1ccc(CCCc2ccncc2)cc1 | inactive | –
84 | CC(C)(C(=O)c1cccnc1)c1cccnc1 | – | -0.0441% [at 18.6 µM] (inactive)
85 | SCCc1cnccn1 | inactive | –
86 | O=C1NC(=O)c2cccc3cccc1c23 | inactive | –
87 | CC1CCCC(=O)C1=O (configuration not stated) | inactive | –
88 | BrC(Br)C(Br)Br | inactive | –
89 | O=c1[nH]c2cc(C(F)(F)F)c(N3CCOCC3)cc2n(CP(=O)(O)O)c1=O | inactive | –
90 | Cc1c(C2(c3cc(Br)c(O)c(Br)c3C)OS(=O)(=O)c3ccccc32)cc(Br)c(O)c1Br | inactive | –
91 | O=C(O)CN1C(=O)c2cccc3cccc(c23)C1=O | inactive | –
92 | CCCCCC | inactive | –
93 | O=C(O)c1cccc(C[C@@H]2COc3ccc(OCc4nc5cc(F)ccc5s4)cc3[C@@H]2O)c1 | inactive | –
94 | COC(OC)OC | inactive | –
95 | O=C(O)CCC(=O)OC[C@@H](NC(=O)C(Cl)Cl)[C@H](O)c1ccc([N+](=O)[O-])cc1 | inactive | –
96 | CC(O)Cn1cnc2c1c(=O)n(C)c(=O)n2C (configuration not stated) | – | -0.0952% [at 18.6 µM] (inactive)
97 | CCCOC(=O)c1c(Cl)c(Cl)c(Cl)c(Cl)c1C(=O)OCCC | inactive | –
